The results in this text go back to ChEMBL document CHEMBL1961873, “Compounds: GSK PKIS; Assays: Nanosyn kinase panel” (2012).

One may read the inhibition as the change of the read-out against control, counted positive when it falls.

Experiment [1] has as its system Proto-oncogene tyrosine-protein kinase receptor Ret (Homo sapiens), P07949 [Y791F]. The note with it: at 1 µM.
Experiment [2] concerns the target Macrophage-stimulating protein receptor (Homo sapiens) (UniProt Q04912). The following applies: at 0.1 µM.
For experiment [3] the target is unchanged. The note with it: at 1 µM.
Experiment [4] addresses Proto-oncogene tyrosine-protein kinase ROS (Homo sapiens) (UniProt P08922). The following applies: at 0.1 µM.
The target is the same in experiment [5]. The following applies: at 1 µM.
The target of experiment [6] is Proto-oncogene tyrosine-protein kinase Src (Homo sapiens) (UniProt P12931). The following applies: at 0.1 µM.
Experiment [7] shares this target. The note with it: at 1 µM.
Experiment [8] concerns the target Tyrosine-protein kinase Srms (Homo sapiens) (UniProt Q9H3Y6). The note with it: at 0.1 µM.
Experiment [9] has the same target. The following applies: at 1 µM.
Experiment [10] addresses Tyrosine-protein kinase SYK (Homo sapiens) (UniProt P43405). The note with it: at 0.1 µM.
Experiment [11] has the same target. The note with it: at 1 µM.
Experiment [12] has as its target T1, Tyrosine-protein kinase Tec (Homo sapiens) (UniProt P42680).
T1 sequence (whole entry): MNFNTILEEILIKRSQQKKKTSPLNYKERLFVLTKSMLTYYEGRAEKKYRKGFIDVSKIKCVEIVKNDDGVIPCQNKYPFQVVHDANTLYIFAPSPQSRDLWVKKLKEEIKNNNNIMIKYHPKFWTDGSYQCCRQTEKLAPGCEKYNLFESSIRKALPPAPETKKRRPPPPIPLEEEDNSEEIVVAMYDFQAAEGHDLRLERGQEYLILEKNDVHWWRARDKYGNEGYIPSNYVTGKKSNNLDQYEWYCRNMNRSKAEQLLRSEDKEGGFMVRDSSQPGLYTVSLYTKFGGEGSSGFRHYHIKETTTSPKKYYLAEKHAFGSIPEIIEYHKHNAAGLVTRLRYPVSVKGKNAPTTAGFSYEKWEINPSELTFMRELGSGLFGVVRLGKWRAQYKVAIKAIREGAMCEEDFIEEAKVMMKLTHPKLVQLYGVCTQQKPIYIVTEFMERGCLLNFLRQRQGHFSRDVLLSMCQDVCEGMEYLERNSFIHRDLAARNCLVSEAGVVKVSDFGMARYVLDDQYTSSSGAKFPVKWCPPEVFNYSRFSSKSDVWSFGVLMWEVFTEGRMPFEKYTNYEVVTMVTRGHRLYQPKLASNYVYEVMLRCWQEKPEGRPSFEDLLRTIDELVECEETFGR
The following applies: at 0.1 µM.

For experiment [13], the target named is T1, Tyrosine-protein kinase Tec (Homo sapiens). The following applies: at 1 µM.
Experiment [14] addresses Angiopoietin-1 receptor (Homo sapiens) (UniProt Q02763). The following applies: at 0.1 µM.
The target is the same in experiment [15]. The note with it: at 1 µM.
For experiment [16], the target named is T2, Non-receptor tyrosine-protein kinase TNK1 (Homo sapiens) (UniProt Q13470).
T2 sequence (whole entry): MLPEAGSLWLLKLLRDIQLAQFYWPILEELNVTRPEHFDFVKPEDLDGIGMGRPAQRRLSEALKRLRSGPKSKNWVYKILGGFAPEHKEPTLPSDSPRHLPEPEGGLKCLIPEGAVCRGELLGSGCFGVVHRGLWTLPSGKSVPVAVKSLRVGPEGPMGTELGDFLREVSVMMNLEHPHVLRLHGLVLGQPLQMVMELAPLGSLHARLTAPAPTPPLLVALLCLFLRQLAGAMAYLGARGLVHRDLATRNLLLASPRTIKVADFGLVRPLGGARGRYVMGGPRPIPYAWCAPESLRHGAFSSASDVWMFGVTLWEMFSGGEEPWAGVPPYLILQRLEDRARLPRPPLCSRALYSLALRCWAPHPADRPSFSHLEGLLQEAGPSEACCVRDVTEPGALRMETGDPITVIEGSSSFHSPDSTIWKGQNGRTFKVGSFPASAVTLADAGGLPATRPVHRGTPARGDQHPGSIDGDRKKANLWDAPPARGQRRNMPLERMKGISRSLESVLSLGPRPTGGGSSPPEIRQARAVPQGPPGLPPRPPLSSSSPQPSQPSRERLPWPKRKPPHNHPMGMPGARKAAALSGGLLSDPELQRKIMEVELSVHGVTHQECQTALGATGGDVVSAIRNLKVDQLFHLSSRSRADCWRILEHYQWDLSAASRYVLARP
The note with it: at 1 µM.

The target of experiment [17] is Activated CDC42 kinase 1 (Homo sapiens) (UniProt Q07912). The following applies: at 0.1 µM.
For experiment [18] the target is unchanged. The note with it: at 1 µM.
In experiment [19] the target is High affinity nerve growth factor receptor (Homo sapiens) (UniProt P04629). The note with it: at 0.1 µM.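 Also: each value is a mean of replicate percent inhibition readings against TRKA kinase.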
The target in experiment [20] is T2, Non-receptor tyrosine-protein kinase TNK1 (Homo sapiens). The note with it: at 0.1 µM.

Tyrosine-protein kinase Srms (Homo sapiens), sequence (Q9H3Y6 whole entry): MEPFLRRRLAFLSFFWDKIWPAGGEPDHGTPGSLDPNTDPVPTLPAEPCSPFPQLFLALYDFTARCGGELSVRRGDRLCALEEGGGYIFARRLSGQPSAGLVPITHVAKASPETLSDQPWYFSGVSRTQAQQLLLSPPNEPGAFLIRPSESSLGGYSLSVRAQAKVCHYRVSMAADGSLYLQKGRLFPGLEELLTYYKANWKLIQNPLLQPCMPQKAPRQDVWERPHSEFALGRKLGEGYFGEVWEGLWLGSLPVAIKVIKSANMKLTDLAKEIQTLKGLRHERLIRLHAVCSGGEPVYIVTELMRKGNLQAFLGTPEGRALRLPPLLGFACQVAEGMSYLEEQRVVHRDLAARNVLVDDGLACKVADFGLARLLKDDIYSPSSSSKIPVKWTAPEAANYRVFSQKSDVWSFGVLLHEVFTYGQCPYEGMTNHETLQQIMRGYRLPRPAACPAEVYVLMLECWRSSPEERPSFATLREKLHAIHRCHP
Macrophage-stimulating protein receptor (Homo sapiens), sequence (Q04912 25-304 limits assumed): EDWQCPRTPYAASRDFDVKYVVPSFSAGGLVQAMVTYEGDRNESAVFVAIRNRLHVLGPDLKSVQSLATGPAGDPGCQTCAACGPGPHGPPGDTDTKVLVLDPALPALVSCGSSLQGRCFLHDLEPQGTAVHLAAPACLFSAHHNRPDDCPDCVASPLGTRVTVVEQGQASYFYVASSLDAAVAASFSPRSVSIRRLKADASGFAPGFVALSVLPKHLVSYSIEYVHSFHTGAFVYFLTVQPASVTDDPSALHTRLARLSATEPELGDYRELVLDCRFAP
Macrophage-stimulating protein receptor (Homo sapiens), sequence (Q04912 310-1400 limits assumed): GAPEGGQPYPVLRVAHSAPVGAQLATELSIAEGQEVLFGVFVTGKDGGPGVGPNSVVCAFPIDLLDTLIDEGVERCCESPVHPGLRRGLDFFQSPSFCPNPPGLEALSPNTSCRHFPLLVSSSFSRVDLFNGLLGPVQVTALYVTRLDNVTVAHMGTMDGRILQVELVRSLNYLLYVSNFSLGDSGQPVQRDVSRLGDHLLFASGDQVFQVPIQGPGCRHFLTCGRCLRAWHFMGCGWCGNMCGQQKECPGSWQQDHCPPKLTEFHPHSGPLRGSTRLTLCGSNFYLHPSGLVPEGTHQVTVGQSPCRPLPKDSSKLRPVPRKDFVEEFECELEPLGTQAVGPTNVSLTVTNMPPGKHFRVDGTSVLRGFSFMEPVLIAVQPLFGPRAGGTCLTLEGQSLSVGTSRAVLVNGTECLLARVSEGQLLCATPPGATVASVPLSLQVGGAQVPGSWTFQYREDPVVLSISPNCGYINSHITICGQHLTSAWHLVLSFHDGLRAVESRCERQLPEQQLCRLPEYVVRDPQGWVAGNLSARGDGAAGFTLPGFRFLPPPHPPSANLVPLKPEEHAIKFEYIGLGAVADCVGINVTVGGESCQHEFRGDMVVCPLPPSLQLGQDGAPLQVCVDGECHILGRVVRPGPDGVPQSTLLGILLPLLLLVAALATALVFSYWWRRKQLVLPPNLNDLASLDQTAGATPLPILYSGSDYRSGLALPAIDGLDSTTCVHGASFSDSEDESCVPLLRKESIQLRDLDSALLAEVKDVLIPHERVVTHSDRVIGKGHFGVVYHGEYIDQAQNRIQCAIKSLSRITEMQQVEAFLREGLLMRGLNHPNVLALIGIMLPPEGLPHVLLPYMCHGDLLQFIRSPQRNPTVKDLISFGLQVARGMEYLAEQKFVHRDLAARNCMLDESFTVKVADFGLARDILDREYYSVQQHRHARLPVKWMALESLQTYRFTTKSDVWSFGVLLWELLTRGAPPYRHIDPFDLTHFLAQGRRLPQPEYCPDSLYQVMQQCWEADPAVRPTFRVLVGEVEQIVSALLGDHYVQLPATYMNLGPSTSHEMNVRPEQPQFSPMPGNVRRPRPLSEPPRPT
Proto-oncogene tyrosine-protein kinase receptor Ret (Homo sapiens), P07949 [Y791F], sequence (P07949 whole entry Y791F): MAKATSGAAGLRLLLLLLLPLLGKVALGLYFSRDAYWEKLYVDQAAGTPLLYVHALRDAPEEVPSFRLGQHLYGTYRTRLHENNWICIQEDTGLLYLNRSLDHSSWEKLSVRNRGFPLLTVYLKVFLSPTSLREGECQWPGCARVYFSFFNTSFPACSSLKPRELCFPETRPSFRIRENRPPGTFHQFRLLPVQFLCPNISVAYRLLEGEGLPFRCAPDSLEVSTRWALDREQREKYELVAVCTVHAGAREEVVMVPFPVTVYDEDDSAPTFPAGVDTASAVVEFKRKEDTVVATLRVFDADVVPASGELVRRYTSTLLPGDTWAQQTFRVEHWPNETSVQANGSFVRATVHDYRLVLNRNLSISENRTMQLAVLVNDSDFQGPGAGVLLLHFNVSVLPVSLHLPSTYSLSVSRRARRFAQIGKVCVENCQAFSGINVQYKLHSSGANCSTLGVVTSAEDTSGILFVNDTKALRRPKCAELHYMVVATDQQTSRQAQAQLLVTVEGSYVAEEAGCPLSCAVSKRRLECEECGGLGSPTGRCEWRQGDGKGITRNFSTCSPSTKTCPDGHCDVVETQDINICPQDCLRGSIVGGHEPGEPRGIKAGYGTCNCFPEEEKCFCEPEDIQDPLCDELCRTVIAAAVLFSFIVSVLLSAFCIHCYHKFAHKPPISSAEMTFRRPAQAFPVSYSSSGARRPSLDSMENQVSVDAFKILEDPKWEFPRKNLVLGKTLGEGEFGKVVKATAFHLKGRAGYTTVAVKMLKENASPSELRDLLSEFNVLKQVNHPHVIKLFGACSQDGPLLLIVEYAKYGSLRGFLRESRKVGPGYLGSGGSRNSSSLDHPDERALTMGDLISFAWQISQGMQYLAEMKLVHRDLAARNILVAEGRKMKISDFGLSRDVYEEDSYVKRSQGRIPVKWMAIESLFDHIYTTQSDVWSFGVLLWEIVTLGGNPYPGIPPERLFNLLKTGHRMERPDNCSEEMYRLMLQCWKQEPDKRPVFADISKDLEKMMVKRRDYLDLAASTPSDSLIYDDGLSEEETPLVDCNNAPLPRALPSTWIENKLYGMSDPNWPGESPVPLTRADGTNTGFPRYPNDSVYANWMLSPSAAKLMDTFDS
Proto-oncogene tyrosine-protein kinase Src (Homo sapiens), sequence (P12931 2-536 limits assumed): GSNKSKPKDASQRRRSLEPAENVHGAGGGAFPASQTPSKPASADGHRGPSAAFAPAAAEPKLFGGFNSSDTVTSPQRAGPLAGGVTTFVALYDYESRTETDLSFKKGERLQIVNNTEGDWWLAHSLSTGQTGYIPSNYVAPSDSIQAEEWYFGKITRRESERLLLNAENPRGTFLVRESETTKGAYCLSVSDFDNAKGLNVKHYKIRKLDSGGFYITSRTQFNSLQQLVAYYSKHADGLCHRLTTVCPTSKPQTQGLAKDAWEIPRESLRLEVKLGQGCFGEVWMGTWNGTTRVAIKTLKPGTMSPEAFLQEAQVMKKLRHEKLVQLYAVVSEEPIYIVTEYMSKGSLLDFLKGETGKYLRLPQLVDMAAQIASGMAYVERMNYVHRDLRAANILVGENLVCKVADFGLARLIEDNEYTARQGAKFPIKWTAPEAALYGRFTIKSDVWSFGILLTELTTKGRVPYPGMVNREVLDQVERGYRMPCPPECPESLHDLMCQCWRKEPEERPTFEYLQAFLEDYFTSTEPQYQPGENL
Angiopoietin-1 receptor (Homo sapiens), sequence (Q02763 whole entry): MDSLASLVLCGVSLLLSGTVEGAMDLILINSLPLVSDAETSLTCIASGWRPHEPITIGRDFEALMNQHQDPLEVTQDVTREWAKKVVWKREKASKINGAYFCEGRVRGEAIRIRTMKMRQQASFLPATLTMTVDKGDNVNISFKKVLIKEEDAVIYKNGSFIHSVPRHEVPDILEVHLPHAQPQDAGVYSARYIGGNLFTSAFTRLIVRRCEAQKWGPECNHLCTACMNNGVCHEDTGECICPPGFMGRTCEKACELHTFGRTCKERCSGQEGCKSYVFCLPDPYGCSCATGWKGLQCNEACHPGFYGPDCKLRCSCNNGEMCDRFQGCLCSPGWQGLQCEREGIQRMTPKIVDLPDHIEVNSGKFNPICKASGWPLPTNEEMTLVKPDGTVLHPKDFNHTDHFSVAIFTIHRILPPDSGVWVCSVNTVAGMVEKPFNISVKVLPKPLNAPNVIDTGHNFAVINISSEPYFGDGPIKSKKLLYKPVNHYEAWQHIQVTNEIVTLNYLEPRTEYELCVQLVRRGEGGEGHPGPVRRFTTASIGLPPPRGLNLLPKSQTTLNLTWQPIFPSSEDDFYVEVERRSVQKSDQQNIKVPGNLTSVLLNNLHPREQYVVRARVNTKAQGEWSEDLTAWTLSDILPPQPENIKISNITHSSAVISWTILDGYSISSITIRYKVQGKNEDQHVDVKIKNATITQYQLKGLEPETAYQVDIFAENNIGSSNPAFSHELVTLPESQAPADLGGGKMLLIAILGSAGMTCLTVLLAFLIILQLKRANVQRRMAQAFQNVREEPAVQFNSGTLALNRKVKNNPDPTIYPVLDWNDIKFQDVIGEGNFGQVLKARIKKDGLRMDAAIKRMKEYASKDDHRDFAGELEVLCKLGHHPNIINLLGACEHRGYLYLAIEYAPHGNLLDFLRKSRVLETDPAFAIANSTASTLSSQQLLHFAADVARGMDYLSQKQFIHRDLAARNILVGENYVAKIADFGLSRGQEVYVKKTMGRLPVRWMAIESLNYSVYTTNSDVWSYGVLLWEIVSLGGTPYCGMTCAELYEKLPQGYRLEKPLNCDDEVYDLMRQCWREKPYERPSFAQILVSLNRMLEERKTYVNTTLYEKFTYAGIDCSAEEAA

As for `COc1cc(C=NNc2ncnc3c2cnn3Cc2ccccc2)ccc1O`, the inhibition is 28.4% in experiment [1]; -1.32% in experiment [2]; 12.5% in experiment [3]; 2.7% in [4]; 16.4% in experiment [5]; 31.2% in experiment [6]. Moreover, the inhibition was 76.5% in [7]; -0.22% in [8]; 4.66% in [9]; 4.57% in experiment [10]; -4.26% in experiment [11]; -0.99% in experiment [12]. The inhibition was 16.4% in [13]; 3.65% in experiment [14]; 31.7% in [15]; -2.22% in experiment [16]; -1.7% in [17]; 0.03% in [18]. Further, the inhibition in [19] is -2.9%.
In the case of `NS(=O)(=O)c1ccc(-c2ccc3c(NC(=O)C4CC4)n[nH]c3c2)cc1`, the inhibition turned out to be 5.85% in experiment [1]; 5.07% in experiment [2]; 8.99% in [3]; 1.18% in [4]; 2.15% in experiment [5]; 1.32% in [6]. In addition, the inhibition in [7] is 4.59%; in experiment [8] it was -2.44%; in experiment [9] it was -0.4%; in experiment [10] it was -0.58%; in [11], -2.49%; in experiment [12], 4.93%. Moreover, the inhibition in [13] was 10.3%; in experiment [14] it was 1.08%; in [15] it was 6.97%; in [20], 2.11%; in experiment [16], 4.7%; in experiment [17], 1.28%. Moreover, the inhibition in [18] stood at 1.95%; in experiment [19] it was 3.82%.
For the compound `CCn1c(-c2nonc2N)nc2c(C#CC(C)(C)O)ncc(OC[C@@H]3CCCN3)c21`, the inhibition in experiment [1] is 28.5%; in [2], 1.97%; in [3], -2.78%; in experiment [4], -0.22%; in [5], 0.45%; in experiment [6] it was -0.2%. Also, the inhibition in experiment [7] was -2.58%; in [8], 1.63%; in experiment [9], 0.87%; in experiment [10] it was -0.6%; in [11], -4.11%; in [12], 0.03%. Also, the inhibition in experiment [13] was 1.67%; in experiment [14], -0.35%; in [15], 4.39%; in experiment [20] it was 2.04%; in experiment [16], 1.67%; in [17] it was -0.73%. For the same compound, the values for the inhibition in [18] and in experiment [19] were -0.46% and -2.99%, respectively.
As to `NC(=O)c1sc(-n2cnc3cc(C(F)(F)F)ccc32)cc1OCc1ccccc1Br`, the inhibition was 7.07% in [1]; 0.35% in [2]; -1.59% in experiment [3]; 4.23% in [4]; 5.52% in experiment [5]; 3.37% in experiment [6]. The inhibition turned out to be 2.02% in experiment [7]; 0.27% in experiment [8]; 0.76% in [9]; 0.79% in [10]; 1.46% in [11]; 1.68% in experiment [12]. In addition, the inhibition in experiment [13] came out at 3.28%; in [14] it was 2.07%; in experiment [15], 3.72%; in experiment [20] it was 1.72%; in experiment [16], 5.51%; in experiment [17], 0.49%. The inhibition in experiment [18] was 1.45%; in experiment [19] it was -0.62%.
In the case of `Nc1nonc1-c1nc2cnccc2n1C1CCCCC1`, the inhibition in experiment [1] is 13.2%; in experiment [2], 13.1%; in experiment [3], -1.49%; in experiment [4], 5.33%; in experiment [5], 35.9%; in experiment [6], 1.24%. The inhibition was -1.17% in experiment [7]; 1.53% in experiment [8]; 2.59% in experiment [9]; 3.45% in experiment [10]; -0.01% in experiment [11]; -0.6% in [12]. In addition, the inhibition in experiment [13] was 1.22%; in experiment [14] it was 1.78%; in experiment [15], 3.18%; in experiment [20] it was -1.33%; in [16] it was 20.8%; in experiment [17] it was -1.67%. In addition, the inhibition in experiment [18] and in experiment [19] was -1.55% each time.
For the compound `COc1cccc(-n2ncc3c(N/N=C/c4ccncc4)ncnc32)c1`, the inhibition was found to be 65.9% in experiment [1]; 12.4% in experiment [2]; 60.9% in experiment [3]; 10.2% in experiment [4]; 76% in experiment [5]; 49.1% in [6]. Moreover, the inhibition was 87.3% in experiment [7]; 1.22% in experiment [8]; 14.3% in [9]; -2.07% in experiment [10]; 9.95% in experiment [11]; 6.13% in experiment [12]. The inhibition was 17.2% in experiment [13]; 6.02% in [14]; 37.5% in [15]; 10.1% in experiment [20]; 52.3% in experiment [16]; 2.06% in experiment [17]. The inhibition in experiment [18] was 9.3%; in experiment [19] it was 3.46%.
With `COc1cccc(COc2cc(-n3cnc4ccccc43)sc2C(N)=O)c1`, the inhibition in experiment [1] is 11.6%; in [2] it was -1.15%; in experiment [3], 1.23%; in [4], 1.62%; in experiment [5], 3.74%; in experiment [6], -0.77%. Also, the inhibition in [7] was -2.52%; in [8] it was -2.46%; in [9], -1.46%; in [10] it was -0.33%; in experiment [11] it was -4.12%; in experiment [12], -0.82%. In addition, the inhibition in experiment [13] is 0.59%; in experiment [14], -1.48%; in [15], 3.47%; in experiment [20], 0.87%; in experiment [16] it was 12.1%; in experiment [17] it was -0.46%. The figures for the inhibition in experiment [18] and in experiment [19] were 0.57% and -2.49%, respectively.
